# The full ranking holds about 25,000 sequences; the median of “ln(normalized median fluorescence intensity)” is about 9.7, and the highest 2% start at about 11. The full list was thinned out, with the highest values kept by preference.
# Test system: PfAP2-HC AP2 domain (GST-tagged)
# Experiment: gcPBM binding intensity (ln(normalized median fluorescence intensity)); higher = stronger DNA binding
# Method in brief: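 Using an Agilent 4 × 180k array, primer-extended double-stranded 36-bp intergenic genomic probes and negative controls were exposed for 1 h to GST-fused P. falciparum DNA-binding domains expressed in E. coli. Binding was carried out in 1× PBS with 1% milk, 0.2 mg/ml BSA, 0.5% salmon testes DNA and 0.03% Triton X-100, and protein was detected with Alexa488 anti-GST antibody and a 488 nm scan. Binding intensity is the highest Masliner-normalised natural-log median intensity across replicate spots of either probe orientation.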
row,Sequence,gcPBM binding intensity (ln)
1,ACAATTTACACTTAAACACACAAAAAAAAGTTATAT [CACACA_site7056],9.98
2,TATACGCATATATAAACACACAAAAAAAAAAAAAAA [CACACA_site2026],9.43
3,ATTTCGTTCTTTTATGCACACTCAACATATAAATTA [CACACA_site8322],9.93
4,AAAGCACCCAGGCACACACACAAAGGAAAAGAAAAA [CACACA_site232],11
5,CACCCACCCACATACACACACATACACATATATATA [CACACA_site1722],10.3
6,CATACATACAAACACACACACATATATATACATACA [CACACA_site852],11.4
7,TTCACTAATAAATACGCACACATATACAGATATATA [CACACA_site4887],9.94
8,ATATAAAATAGACACGCACACAAAAAAAAAAAAAAA [CACACA_site3522],10.4
9,ATGTTACACAGACACACACACATAAAAAAACAAAAA [CACACA_site7516],10.4
10,TATATAATATATATGACACACATATTTATATAAATA [CACACA_site4054],9.57
11,ATATAAATATAGTGTGCACACACATAATATATATAT [CACACA_site8713],10.4
12,ATAAATATTGGGTGCACACACATAATATATATATAT [CACACA_site2272],10.2
13,AAATATATTTCACGCACACACACCCCAAATAAATTT [CACACA_site3820],11.2
14,AAAACAAAAGAATTCACACATATATATATATATATA [CACACA_site4777],10.2
15,TTTTCTAAATATTATAGTACTCTTAATAATATTAAC [XGTACX_site4222],9.34
16,TTTTAAAAATCTATATGTACACAATACGTCTATAAA [XGTACX_site5787],9.54
17,AAAATGAACAAACACACACACATATATATATATATA [CACACA_site2403],11.2
18,ATATATATTATGTGTGTGCACTTTTGTTATTATTAT,10.2
19,TTATGGTATAAAAAAATACACACTTATATATATTCT [CACACA_site488],9.72
20,GTATTTTTAAATGACACACACATATATATATATATA [CACACA_site1662],10.1
21,AATATAATATATATTAGTACATATATATATATATAT [XGTACX_site870],9.58
22,TACAAATATGGACACACACACATATTTATATTTATA [CACACA_site6420],11
23,TAATAAACTTAAAAATGTACATATATTTATTATTAC [XGTACX_site4321],9.61
24,CACTAAAAGAAACACACACACACACCCATATATATA [CACACA_site4151],11

row,Sequence,gcPBM binding intensity (ln)
1,AAAATTAAAACCTACACACACATTTAAAAAAAAAAA [CACACA_site3068],10.1
2,AAAAAAAATAAACACACACACATACCCATAAATATA [CACACA_site5980],10.4
3,TTTATATTAATTTGTGTAAATGCATATGATGAGCAT [XGTACX_negctrl_site254],9.41
4,TTTTATTATTTTTGTTGTACAGTATACTGTATGATT [XGTACX_site5359],9.69
5,ATAATTAACAAATACACACACACACCCAGACAAAAA [CACACA_site4445],10.8
6,TAAACAGACATATAAACACACATATAAACCGACATA [CACACA_site2478],10.3
7,TATAAAACACACACACATATATATATATATTTATAT [TGCATGCA_negctrl_site48],11.2
8,ATAATTAACAAATACACACACACACCCCCACAAAAA [CACACA_site518],10.9
9,ACATAAATTTAATACACACACAAAGAAAAAAAAAAA [CACACA_site4088],10.9
10,ATAAATAAAGGACACACACACACACTAGAAAAAAAA [CACACA_site5450],11.1
11,TTTAATCAAATTAAAAGTACAGAATTGTTCATGTAG [XGTACX_site1229],9.53
12,GAAATAAGTTAAAATAGTACGTAGTGTTCCTTAAGT [XGTACX_site6557],9.81
13,TTGTGTACATATTAAGTGCATATATATATATATATA,10.4
14,AAGGAAAAACCATTCGCACACACACCGAATATATAA [CACACA_site8403],10.2
15,TATATATAACTTTATTGTACAAAATATTATGTATTC [XGTACX_site981],9.66
16,TTCCCATGTAATATTAAACACACACCCATATAACAC [CACACA_site7905],10.5
17,AAAAATTTTTTTTCATTTGTTTTTATTCCGTAAAAA [CACACA_negctrl_site1217],9.17
18,AATACAATTTATAACACACACACAAGAATACCTATA [CACACA_site6705],11.1
19,ATAATCCTTGGACACACACACACACTAGTAAATAAA [CACACA_site4423],11.3
20,TATAGAAGCATTCACACACACACATACATACACATA [CACACA_site1466],10.6
21,TGTATTAATAAAAATACACACATCATATTATATAAA [CACACA_site3534],9.73
22,TTTTGAAGTAATACATGTACTTAAATTACTAAAAAA [XGTACX_site1955],9.47
23,ATCAAAAGAAAACACACACACATACATATATATATA [CACACA_site3795],11.1
24,TACATTCGGAGTAAAAAAAAATTTATACAATTACTT [XGTACX_negctrl_site29],9.44

row,Sequence,gcPBM binding intensity (ln)
1,ATTTCATAAATTAAACGTACATAATACACACACATG [XGTACX_site4155],11
2,TTTATTTATTAATACACACACACACCCCCACAAAAT [CACACA_site240],11.4
3,AACATATTAATGTACACACACCCACGCACAAACAAA [CACACA_site7320],10.4
4,AATCCTTACAGACACACACACACGAATAAATAAAAA [CACACA_site480],10.6
5,TTTAAATACAGACATACACACATACACCCACATATA [CACACA_site8078],10.2
6,TACGTAAAAATAATACGTACATATATTTATAGAAAA [XGTACX_site4959],9.71
7,AATAAAAAAATAAAATGTACATACAAATAAATAAAT [XGTACX_site5153],9.9
8,CATATAAAAATATGCACACACAGGAATACAAACATA [CACACA_site684],10.3
9,AAACCAAGGCACAATAATTAAATAAATAAAATCATG [GTGCAC_negctrl_site574],9.58
10,CTATTTCATAAACACACACACACAAACAAACATATA [CACACA_site8234],11.5
11,AAAAAAAAAAGACACACACACATATAAATATAAATA [CACACA_site6899],11.5
12,TATTCCCCCAAACACACACACACACCCACATACCAC [CACACA_site2304],10.7
13,ATAGACAGCGCACAAACACACAAACACAGACCCCCA [CACACA_site4409],10.2
14,TATATAATTATAAGAACACACATATATATATATATA [CACACA_site2472],9.49
15,AAAATGAACTCACGAGCACACACACCCATATATATA [CACACA_site8247],10.3
16,ATTAAATAAAAAAACACACACATATATACCTATATA [CACACA_site5837],11
17,ATATGTTTTGTTTACGTGCACTGCTTTGTTTATATA [GTGCAC_site9622],10.5
18,AACTTTATTCCTAATTGTACACATATATATATATAT [XGTACX_site6823],10
19,AAGGATATAACATACACACACACACGGATATAAATA [CACACA_site7867],11
20,ATATAATTATAAAATAAACACACATATATATTTATA [CACACA_site8039],9.91
21,TATAAATAAATATACACACACACATATAAATATGTA [CACACA_site6504],10.4
22,TTTTCTTTTTTGAACTGTACGCGTAAATTTAAAAAG [XGTACX_site882],9.36
23,ATGTAACACATATTTGGTACAGATAGATAAAAGTAT [XGTACX_site8291],9.87
24,TTTTTTTTTTTTACATGTACTTATTTTAAATATAAA [XGTACX_site805],9.71

row,Sequence,gcPBM binding intensity (ln)
1,TATAAATATACACCCACACACATATATAAATAAATA [CACACA_site7717],10.8
2,TACATGAATATATAAAGAAAAAAAAAAAAACACACA [XGTACX_negctrl_site350],9.79
3,TCATAGTATGGACACACACACACACCCATATATATA [CACACA_site5033],11.2
4,AAAAATAATGCACATATATATAATATGTATATGTAT [CACACA_negctrl_site443],9.75
5,TCTTTTTTTTTACATACTTTTTTCCTTTTTTTTTTA [CACACA_negctrl_site1429],9.71
6,GTGTACAAAATATGGTAATAAAGTAGTTACATGAAT [CACACA_negctrl_site1775],9.86
7,ATACGTATATAATATACATGCATATATAGCACATAC [TGCATGCA_site376],9.83
8,ATTCTATATATATAAACACACAAATATTTTTATATA [CACACA_site1677],9.65
9,TACACAAGAAAATTCACACACACACCGATATATATA [CACACA_site6008],10.7
10,GATATATATTAATATACACACACACCGATATATATA [CACACA_site8462],10.2
11,ATATATACCTAAGACACACACATATAGATTTATATA [CACACA_site6498],10.4
12,AAAGGATATAGACACACACACACATATATATATATA [CACACA_site2200],11.4
13,TATTATTATTTTATGGTGCAAAAAAAAAAAAAAAAA,8.83
14,TAATTTTTTTTAAACACACACATTACATTCAAAAAT [CACACA_site127],10.1
15,CCCACTAAAAAACACACACACACACCCATATATATA [CACACA_site6140],11
16,CAATATAAAAAACACACGCACACAAAAAAAAAAAAA [CACACA_site3521],10.3
17,ATGTACTATGATAATGCATGCAATAATACATTTTTA [TGCATGCA_site318],9.6
18,AAAGTTACATTCGACACACACATAACAACTAAATAA [CACACA_site3419],10.1
19,ACCATACATACATACACACACACACGCATATTTATA [CACACA_site7386],11.2
20,CACAAAAATAAACACACACACATATATATTTATTAT [CACACA_site5923],11.1
21,CACCCCCACAGACACACACACACACCCATATATATA [CACACA_site364],10.6
22,TATATATTAAAACACACACACATATATATATATATA [CACACA_site3787],10.1
23,CACACGCACGAACACACACACACACGCACGCACATA [CACACA_site6305],10.7
24,GCATACATCAAGCACACACACACACGCACACGCACA [CACACA_site6311],11.3
